The values that follow come from PubChem BioAssay (Tox21).

A short description of assay [1]: qHTS assay to identify small molecule antagonists of the sonic hedgehog signaling (Shh) pathway (AID 1259369). Also: nearly all actives have a fitted effect of over 45% in size. Also: potency is read from the fitted curve at half-maximal effect. Put shortly:
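NIH/3T3 stable Gli1-Luc clone, 2,000 cells/well, 4hr settle; cpd + conditioned medium 24hr; Luc reagent 30min RT; luminescence.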
On the technique in general: Quantitative high-throughput screening tests each substance at several concentrations.

Assay [2] deals with Estrogen receptor beta (Homo sapiens) (UniProt Q92731). The experiment in a line: qHTS assay to identify small molecule agonists of the estrogen receptor beta (ER-beta) signaling pathway (AID 1259377; active = well fitted activation curve with a large enough effect in the signal ratio in the repeat runs, not every such curve was filed as active; the % refers to the signal ratio). Put shortly: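 Measured by fluorescence intensity from a B/G FRET beta-lactamase substrate (2 h, room temperature) in ER-beta-UAS-bla HEK293T cells treated with DMSO-dissolved compounds for 16 hr at 37C and 5% CO2.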
Chain of Estrogen receptor beta (Homo sapiens) (Q92731 whole entry, looked up): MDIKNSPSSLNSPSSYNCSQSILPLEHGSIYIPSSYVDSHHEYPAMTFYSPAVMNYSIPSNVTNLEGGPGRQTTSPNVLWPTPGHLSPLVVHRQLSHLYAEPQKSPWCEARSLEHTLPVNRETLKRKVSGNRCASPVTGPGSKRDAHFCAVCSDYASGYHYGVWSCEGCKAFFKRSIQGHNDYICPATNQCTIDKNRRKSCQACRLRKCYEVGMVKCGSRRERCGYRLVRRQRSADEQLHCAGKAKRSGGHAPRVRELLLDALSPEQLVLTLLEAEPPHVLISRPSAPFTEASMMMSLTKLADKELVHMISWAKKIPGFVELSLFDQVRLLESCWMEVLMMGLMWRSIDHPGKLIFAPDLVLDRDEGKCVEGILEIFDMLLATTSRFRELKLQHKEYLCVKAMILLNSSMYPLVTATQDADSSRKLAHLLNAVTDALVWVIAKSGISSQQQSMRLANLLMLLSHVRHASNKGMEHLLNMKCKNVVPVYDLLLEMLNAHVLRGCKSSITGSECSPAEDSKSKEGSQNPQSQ

For assay [3] the target is unchanged. The experiment in a line: qHTS assay to identify small molecule antagonists of the estrogen receptor beta (ER-beta) signaling pathway (AID 1259378; active = well fitted inhibition curve with a large enough effect in the signal ratio in the repeat runs, not every such curve was filed as active; the % refers to the signal ratio; also: potency is read from the fitted curve at half-maximal effect). Put shortly: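 ER-beta-UAS-bla HEK293T cells in 2% charcoal-stripped FBS medium treated with compound plus 1nM final 17-beta-estradiol for 16 hr at 37C. Beta-lactamase reporter read by FRET substrate fluorescence after 2 hours at room temperature.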

Assay [4] can be described thus: qHTS assay to identify small molecule agonists of the androgen receptor (AR) signaling pathway in the presence of an antagonist - cell viability counter screen (AID 1259379; active = well fitted curve in the direction sought with a large enough effect in the repeat runs; an effect the other way counts as inactive or inconclusive; also: nearly all actives have a fitted effect of over 25% in size; also: potency is read from the fitted curve at half-maximal effect). Put shortly: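 MDA-kb2 viability measured by CellTiter-Fluor fluorescence in the same wells as the luciferase signal; nilutamide 3.0uM final; 15-point compound titration; 16 hr at 37C.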
A short description of assay [5]: qHTS assay to identify small molecule agonists of the estrogen receptor beta (ER-beta) signaling pathway - cell viability counter screen (AID 1259380; active = well fitted curve in the direction sought with a large enough effect in the repeat runs; an effect the other way counts as inactive or inconclusive; also: nearly all actives have a fitted effect of over 30% in size; also: potency is read from the fitted curve at half-maximal effect). Put shortly:
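Measured: luminescence from CellTiter-Glo after 30 min at room temperature, added to wells already read for the LiveBLAzer FRET reporter (2 hr substrate); ER-beta-UAS-bla HEK293T cells had 16 hr compound treatment at 37C, 5% CO2.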

A short description of assay [6]: qHTS assay to identify small molecule antagonists of the estrogen receptor beta (ER-beta) signaling pathway - cell viability counter screen (AID 1259382; active = well fitted curve in the direction sought with a large enough effect in the repeat runs; an effect the other way counts as inactive or inconclusive; also: series mostly up to about 92 µM; nearly all actives have a fitted effect of over 55% in size). Put shortly:
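Readout: luminescence, CellTiter-Glo, same wells as bla assay. System: ER-beta-UAS-bla GripTite HEK293T, 2% charcoal-stripped FBS. Exposure: compounds plus 1nM 17-beta-estradiol, 16 hr, 37C.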

In assay [7] the target is Estrogen receptor (Homo sapiens) (UniProt P03372). The experiment in a line: qHTS assay to identify small molecule agonists of the estrogen receptor alpha (ER-alpha) signaling pathway in the presence of an antagonist (AID 1259383). Also: nearly all actives have a fitted effect of over 15% in size. Also: potency is read from the fitted curve at half-maximal effect. As to activation: top concentration of the series differs between compounds. The procedure, abridged:
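Quantitative HTS confirmation: compounds titrated at 15 concentrations onto estrogen-deprived VM7Luc4E2 cells carrying a four-ERE luciferase construct, with ICI-182,780 present at 10.0nM final. Signal is luminescence after 22hr exposure.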

The nature of assay [8]: qHTS assay to identify small molecule agonists or antagonists of the thyroid stimulating hormone receptor (TSHR) signaling pathway - wild type cell line counter screen (AID 1259384). Put shortly: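 Wild-type Hek293 cells, 800/well, 18 h at 37C, then compound with Ro20-1724 for 30 min RT. cAMP by HTRF (cAMP-d2/anti-cAMP cryptate), 1 h RT, fluorescence read. 15 concentrations, triplicates.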

Assay [9] concerns the target Thyrotropin receptor (Homo sapiens) (UniProt P16473). Briefly: qHTS assay to identify small molecule antagonists of the thyroid stimulating hormone receptor (TSHR) signaling pathway (AID 1259385). Also: nearly all actives have a fitted effect of over 20% in size. Put shortly:
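TSHR-HEK293 cells (800/well) plated 18 h, then compounds with Ro20-1724 and TSH at 1.5 ng/mL final, 30 min at room temperature. cAMP quantified by HTRF (cAMP-d2/anti-cAMP-cryptate, 1 h); 15 concentrations in triplicate.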

In assay [10] the target is Androgen receptor (Homo sapiens) (UniProt P10275). Briefly: qHTS assay to identify small molecule agonists of the androgen receptor (AR) signaling pathway in the presence of an antagonist (AID 1259381). Also: nearly all actives have a fitted effect of over 15% in size. Also: potency is read from the fitted curve at half-maximal effect. Put shortly:
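Luminescent ONE-Glo read, 30min at room temperature, follows 16hr compound exposure (15 concentrations) of MDA-kb2 cells at 37C, 0% CO2, with nilutamide added at 3.0uM final.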

Results filed as inconclusive are left out. Calls of active or inactive are those of the source. Unless noted, calls follow the shape of the full dose curve.

Chain of Thyrotropin receptor (Homo sapiens) (P16473 whole entry, looked up): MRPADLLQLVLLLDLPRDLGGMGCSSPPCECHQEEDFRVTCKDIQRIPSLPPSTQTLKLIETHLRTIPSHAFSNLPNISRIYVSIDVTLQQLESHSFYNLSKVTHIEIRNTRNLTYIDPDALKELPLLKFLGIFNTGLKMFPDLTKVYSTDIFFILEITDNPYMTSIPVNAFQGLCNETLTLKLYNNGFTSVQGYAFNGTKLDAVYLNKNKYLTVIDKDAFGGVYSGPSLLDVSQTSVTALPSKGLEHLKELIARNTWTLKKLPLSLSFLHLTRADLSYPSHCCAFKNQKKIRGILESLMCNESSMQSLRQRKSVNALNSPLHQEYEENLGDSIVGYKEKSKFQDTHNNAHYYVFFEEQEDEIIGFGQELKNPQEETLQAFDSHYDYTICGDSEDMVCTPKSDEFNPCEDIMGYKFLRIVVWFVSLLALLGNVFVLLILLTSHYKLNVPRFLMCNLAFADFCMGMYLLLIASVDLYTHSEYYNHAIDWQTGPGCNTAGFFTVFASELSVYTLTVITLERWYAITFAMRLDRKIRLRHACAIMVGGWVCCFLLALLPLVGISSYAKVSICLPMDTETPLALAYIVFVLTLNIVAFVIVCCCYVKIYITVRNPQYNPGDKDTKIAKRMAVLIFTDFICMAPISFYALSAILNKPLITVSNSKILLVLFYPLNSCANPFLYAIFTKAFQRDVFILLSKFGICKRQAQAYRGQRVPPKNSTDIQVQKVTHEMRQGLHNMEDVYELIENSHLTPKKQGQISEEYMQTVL
Chain of Estrogen receptor (Homo sapiens) (P03372 whole entry, looked up): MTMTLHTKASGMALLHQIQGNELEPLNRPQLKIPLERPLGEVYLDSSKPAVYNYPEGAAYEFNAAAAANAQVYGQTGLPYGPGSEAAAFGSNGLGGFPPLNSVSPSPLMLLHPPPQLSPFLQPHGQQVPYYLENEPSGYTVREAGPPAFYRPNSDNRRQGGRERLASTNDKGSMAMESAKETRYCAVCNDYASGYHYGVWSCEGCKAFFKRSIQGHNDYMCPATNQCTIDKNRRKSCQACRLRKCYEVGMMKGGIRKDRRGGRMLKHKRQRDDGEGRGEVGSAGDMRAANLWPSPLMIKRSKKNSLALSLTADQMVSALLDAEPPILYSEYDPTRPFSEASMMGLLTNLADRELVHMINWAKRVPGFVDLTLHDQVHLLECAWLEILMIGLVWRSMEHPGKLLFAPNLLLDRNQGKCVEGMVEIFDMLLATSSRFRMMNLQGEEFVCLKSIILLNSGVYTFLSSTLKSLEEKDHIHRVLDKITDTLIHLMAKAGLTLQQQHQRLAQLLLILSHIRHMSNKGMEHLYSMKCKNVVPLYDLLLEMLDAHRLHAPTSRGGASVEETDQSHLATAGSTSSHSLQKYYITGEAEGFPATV
Chain of Androgen receptor (Homo sapiens) (P10275 whole entry, looked up): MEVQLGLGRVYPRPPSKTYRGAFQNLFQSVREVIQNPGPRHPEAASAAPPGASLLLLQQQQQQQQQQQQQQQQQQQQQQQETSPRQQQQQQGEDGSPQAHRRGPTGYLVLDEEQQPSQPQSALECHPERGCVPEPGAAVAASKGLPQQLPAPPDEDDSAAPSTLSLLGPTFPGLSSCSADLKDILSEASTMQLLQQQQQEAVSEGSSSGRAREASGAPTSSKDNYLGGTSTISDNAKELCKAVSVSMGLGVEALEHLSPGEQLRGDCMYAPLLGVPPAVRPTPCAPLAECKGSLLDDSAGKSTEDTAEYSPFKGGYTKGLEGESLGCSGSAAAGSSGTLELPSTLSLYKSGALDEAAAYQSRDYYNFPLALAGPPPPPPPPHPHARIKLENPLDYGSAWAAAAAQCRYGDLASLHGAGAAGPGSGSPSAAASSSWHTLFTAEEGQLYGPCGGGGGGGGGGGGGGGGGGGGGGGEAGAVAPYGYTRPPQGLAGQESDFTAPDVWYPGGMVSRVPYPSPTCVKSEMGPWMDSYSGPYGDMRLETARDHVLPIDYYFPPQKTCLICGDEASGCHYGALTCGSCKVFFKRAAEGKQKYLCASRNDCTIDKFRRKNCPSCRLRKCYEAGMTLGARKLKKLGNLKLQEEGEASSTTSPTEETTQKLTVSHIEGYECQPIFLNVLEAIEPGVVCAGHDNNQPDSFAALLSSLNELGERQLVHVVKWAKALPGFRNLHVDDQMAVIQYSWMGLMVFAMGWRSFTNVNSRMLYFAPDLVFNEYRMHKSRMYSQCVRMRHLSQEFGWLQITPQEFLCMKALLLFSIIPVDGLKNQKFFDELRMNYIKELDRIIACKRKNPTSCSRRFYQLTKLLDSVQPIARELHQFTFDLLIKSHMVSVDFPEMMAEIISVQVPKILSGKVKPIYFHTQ

Take `COC(=O)CCS`: the Potency entry in assay [1], in assay [2], in assay [3], in assay [4], in assay [5] and in [6] was “inactive” in each case. The Potency result in [7] and in assay [9] was “inactive” in each case. For the same molecule, the outcome in [8] was inactive.

As to `CC(C)(C)CC(=O)OCC(=O)[C@@]1(O)CC[C@H]2[C@@H]3CCC4=CC(=O)C=C[C@]4(C)[C@H]3[C@@H](O)C[C@@]21C`, the results for the Potency in assay [1], in assay [3] and in assay [5] were 6.68 µM (active), 26.6 µM (active) and 8.41 µM (active), respectively. Also, the Potency entry in [2], in assay [4] and in assay [7] was “inactive” each time. Besides, the molecule was called inactive in assay [8].

As for `CC(O)c1ccccc1` (stereo not drawn), the Potency entry in assay [1], in [2], in assay [3], in assay [4], in [5] and in [6] was “inactive” throughout. The Potency entry in assay [7] and in assay [9] was “inactive” throughout. Besides, the result in assay [8] was inactive.

Consider `O=c1cc(-c2ccccc2)oc2ccc3ccccc3c12`, for which the figures for the Potency in assay [1], in [5] and in [7] were 5.45 µM (active), 24.3 µM (active) and 0.686 µM (active), respectively. In addition, the Potency result in assay [2], in assay [3] and in assay [4] was “inactive” in each case. The outcome in [8] was inactive.

For the molecule `Nc1cccc2c1CN(C1CCC(=O)NC1=O)C2=O` (stereo not drawn), the Potency result in assay [1], in assay [2], in assay [3], in [4], in [5] and in assay [6] was “inactive” in each case. In addition, the Potency entry in [7] and in [9] was “inactive” in each case. In assay [8], the call was inactive.

Consider `O=C1CCCCCCCCCCOCCCCO1`, for which the Potency entry in assay [1], in assay [2], in assay [3], in assay [4], in assay [5] and in assay [6] was “inactive” each time. Moreover, the Potency entry in assay [9] was “inactive”. Also, in assay [8], the result was inactive.

In the case of `O=C(O)C[C@H](NC(=O)OCc1ccccc1)C(=O)O`, the Potency result in [1], in assay [2], in assay [3], in assay [4], in assay [5] and in [6] was “inactive” each time. Besides, the Potency entry in assay [7] and in assay [9] was “inactive” each time. The result in assay [8] was inactive.

For the molecule `Cc1c(C)c2c(c(C)c1OC(=O)CCC(=O)OCCO)CC[C@@](C)(CCC[C@H](C)CCC[C@H](C)CCCC(C)C)O2`, the Potency entry in assay [1], in assay [2], in assay [4], in [7] and in assay [9] was “inactive” each time. In [3], the Potency is 13.3 µM (active). The outcome in assay [8] was inactive.

Regarding `CCCCOc1ccc(OCCCN2CCOCC2)cc1`, the Potency in assay [1] is 13.3 µM (active). The Potency result in assay [2], in assay [3], in [4], in [6] and in [7] was “inactive” each time. In addition, the outcome in [8] was inactive.

Turning to `NNC(=O)CP(=O)(c1ccccc1)c1ccccc1`, the Potency entry in [1], in [2], in assay [3], in assay [4], in assay [6] and in [9] was “inactive” each time. The molecule was classed as inactive in assay [8].

Turning to `CCn1cc(C(=O)O)c(=O)c2cc(F)c(N3CCNCC3)cc21`, the Potency result in assay [1], in assay [2], in [3], in assay [4], in assay [5] and in [6] was “inactive” in each case. For the same molecule, the Potency result in assay [7] and in assay [9] was “inactive” throughout. In assay [8], the molecule was called inactive.

`O=C(CCCN1CC=C(n2c(=O)[nH]c3ccccc32)CC1)c1ccc(F)cc1`: the Potency result in [1], in assay [2], in assay [3], in [4], in assay [7] and in [9] was “inactive” each time. Also, in assay [5], the Potency is 13.3 µM (active). The molecule was classed as inactive in assay [8].

As to `CCC1NC(=O)c2cc(S(N)(=O)=O)c(Cl)cc2N1` (stereo not drawn), the Potency entry in assay [1], in assay [2], in [3], in assay [4], in assay [6] and in assay [9] was “inactive” throughout. In addition, in [8], the molecule was called inactive.

With `O=C1Cc2ccccc2N1c1c(Cl)cccc1Cl`, the Potency entry in assay [1], in assay [2], in assay [10], in assay [6] and in assay [7] was “inactive” each time. Also, the figures for the Potency in [3] and in assay [5] were 54.5 µM (active) and 19.3 µM (active), respectively. Also, in [8], the molecule was called inactive.

As to `Cc1cc(C)c(N)cc1C`, the Potency result in [1], in assay [2], in assay [3], in assay [4], in assay [5] and in assay [6] was “inactive” in each case. Also, the Potency result in assay [7] and in assay [9] was “inactive” throughout. For the same molecule, in assay [8], the outcome was inactive.

Consider `CCOC(=O)c1ccc(C#Cc2ccc3c(c2)C(C)(C)CCS3)nc1`, for which the Potency entry in assay [1], in assay [2], in assay [3], in [4], in [5] and in assay [6] was “inactive” throughout. In [8], the molecule was called inactive.

As for `C=CC(C)(CCC=C(C)C)OC(=O)CC(C)C` (stereo not drawn), the Potency result in assay [1], in [2], in assay [3], in assay [4], in assay [5] and in [6] was “inactive” in each case. Moreover, the Potency result in assay [7] and in assay [9] was “inactive” each time. Also, the molecule was called inactive in assay [8].

In the case of `Cc1ccccc1S`, the Potency entry in [1], in [2], in assay [3], in assay [4], in assay [5] and in [6] was “inactive” in each case. Also, the Potency entry in [7] and in assay [9] was “inactive” each time. Moreover, the molecule was classed as inactive in [8].

As to `CC(C)C=O`, the Potency result in assay [1], in [2], in assay [3], in [4], in assay [5] and in assay [6] was “inactive” in each case. For the same molecule, in assay [8], the call was inactive.

Turning to `CC1=C(CC=O)C(C)(C)CCC1`, the Potency result in assay [1], in assay [2], in assay [3], in [4], in assay [5] and in assay [6] was “inactive” in each case. The Potency entry in assay [9] was “inactive”. Also, the outcome in [8] was inactive.

Consider `CCC(C)COC(=O)CC(C)C` (stereo not drawn), for which the Potency entry in [1], in assay [2], in [3], in assay [4], in assay [7] and in assay [9] was “inactive” throughout. Besides, in [5], the Potency was 30.6 µM (active). Moreover, in assay [8], the molecule was called inactive.

With `CCOC(=O)OC(C)OC(=O)[C@@H]1N2C(=O)[C@@H](NC(=O)[C@H](N)c3ccccc3)[C@H]2SC1(C)C` (stereo partly drawn), the Potency result in assay [1], in assay [2], in [3], in [4], in assay [5] and in assay [6] was “inactive” throughout. Besides, in assay [8], the call was inactive.

As for `CC(=O)OCC[N+](C)(C)C`, the Potency entry in assay [1], in assay [2], in [3], in assay [4], in assay [5] and in assay [6] was “inactive” in each case. Also, in [9], the Potency entry was “inactive”. In addition, the result in [8] was inactive.

For `CCCCCCCCCI`, the Potency entry in assay [1], in assay [2], in [3], in assay [4], in assay [5] and in [6] was “inactive” throughout. Also, the Potency entry in assay [7] and in assay [9] was “inactive” in each case. Moreover, the call in assay [8] was inactive.

`CC(C)=CCC/C(C)=C/CC/C(C)=C/C(=O)OCC(=O)[C@@]1(O)CC[C@H]2[C@@H]3CCC4=CC(=O)C=C[C@]4(C)[C@H]3[C@@H](O)C[C@@]21C`: the Potency in [1] was 8.41 µM (active); in assay [3], 13.3 µM (active); in [4], 26.6 µM (active); in assay [10], 0.335 µM (active). The Potency entry in assay [2], in assay [6] and in assay [7] was “inactive” in each case. In assay [8], the molecule was classed as inactive.

As to `Clc1ccc(Nc2nnc(Cc3ccncc3)c3ccccc23)cc1`, the Potency in assay [1] was 1.19 µM (active); in assay [3] it was 13.3 µM (active). Further, the Potency result in [2], in assay [4], in [6], in assay [7] and in [9] was “inactive” each time. Moreover, the outcome in assay [8] was inactive.
